These results are taken from the supplement of paper PMC6555819.

This experiment deals with FXR:RXRa (NR concentration 270 nM, RXRa partner concentration 90 nM). Put plainly: PBM binding z-score (relative to random genomic background probes); higher = stronger binding; sequences stand for … in GC…GCGATTGACAGCGTAGAATGAAGG
The method, boiled down: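 Regression normalization was applied to scanned fluorescence from custom Agilent 4×180K protein-binding microarrays. Before scanning, arrays were incubated 1 h with ligand-free nuclear receptor dimers, and binding was detected with antibodies against each partner (one per run). Binding z-scores use the random background probes as reference.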
CGTCCGAGGTCAGCAGGTCAGTGAAAGCGACGTG gave a PBM binding z-score of 6.67. With ATACCAAGGCGATCGTGAGGTCGTTGATACTAAC, the PBM binding z-score is 0.659.

As for TAGAGTAGGTTAGGGGCATTCAGAATGGCGTCGA, the PBM binding z-score stood at 0.854. As for CCTTACGGGTCAACGTTATAGCACGGGTGGTACG, the figure is 4.79; as for ATACCAAGGTGATCGTAAGGTCGTTGATACTAAC, 2.06; as for ATACCAAGGTGATCGTGAGGTCGTGGATACTAAC, 1.71. Consider GCTCGGTGGACAAGGTCAGAGCTTTGTCCGTAGA, for which the PBM binding z-score is 1.11. With CCTAGCTGGTCAGGAGGTCACACACCGGATATGA, the PBM binding z-score is 3.53. On to AGAATGAGGTTATTAAGTTCAGGGAATTGCGGTC, for which the PBM binding z-score worked out at 2.41. In turn, TCTTGTAGATCAAAGGTTAACAAAGCCGAAGCCT registered a PBM binding z-score of 1.99. Take CGTGCAAGGTCAGCAGGTCAGTGAAAGCGACGTG: the PBM binding z-score is 6.34. Take GCGACTGGGGCATCAGCAGGTTACCAGAACTTAA: the PBM binding z-score was -0.204. AGTCAAAGTTCATCTATGTAACGTAAGATATGCT showed a PBM binding z-score of 6.5. For the sequence AGTCATAGTTCAGGACGAGGTAACGTAAAGCACG, the PBM binding z-score amounted to 1.09. With AGTCAAAGTGCACTAGGTAACGTAAGATTCAGCT, the PBM binding z-score is -0.308. TCGAGAAGGTTACCAATGGGGCATTCAGCTTTCT gave a PBM binding z-score of 0.688. TCTAGTTGGTCAAAGGTCACACAGTCGAAATGCG had a PBM binding z-score of 6.26.

As for CGAACTAGGTAATCCAGGACAGTGAATACATTGA, the PBM binding z-score was -0.0818.
